Among the data in PubChem BioAssay (Tox21) are Potency and activity change, negative = cytotoxicity values, retold here.

Where “and” joins values, the source holds several entries; their conditions need not be identical. Equal entries are not always repeated. Results filed as inconclusive are left out. A call without a number means that no potency is given here. Calls of active or inactive are those of the source. Calls come from the whole dose curve.
Potency is the fitted concentration of half-maximal effect.

This assay can be described thus: qHTS assay to identify small molecule agonists of H2AX - cell viability counter screen (AID 1224847). For activity change, negative = cytotoxicity: top concentration of the series differs between compounds. Note: nearly all actives have a fitted effect of over 30% in size. To be noted: CHO-K1 viability, CellTiter-Glo luminescence, 3 h; series mostly up to 154 µM. An excerpt:
National Center for Advancing Translational Sciences [NCATS]
NIH Chemical Genomics Center [NCGC]
U.S. Environmental Protection Agency [EPA]
National Institutes of Environmental Health Sciences [NIEHS]
National Toxicology Program [NTP]
U.S. Food and Drug Administration [FDA]
HTRF phospho-H2AX (Ser139) assay (Cisbio Bioassays, US) enables the quantitative detection of the histone variant H2AX when phosphorylated on serine 139. When double-stranded DNA breaks, either by ionizing radiation or endogenous physiological processes, H2AX becomes phosphorylated at Ser139. This phospho-Ser139 serves as a sensitive biomarker for the detection of such breaks, localizing the site of DNA repair. So, HTRF phospho-H2AX Ser139 is a pertinent assay to study genome stability, the cell cycle, DNA repair, and it serves as a biomarker for cancer, and to understand aging. Wild type CHO-K1 cells were used to identify the inducers of Phospho-H2AX Ser 139 from the Tox21 compound collections. Also cytotoxicity of the Tox21 10K compound library against the CHO-K1 cell line was tested by measuring the cell viability using CellTiter-Glo assay (Promega, Madison, WI).
Tox21 Assay Protocol Summary:
The CHO-K1 cells suspended in culture medium containing 10% FBS were dispensed at 1000 cells/ 3 ul/well in 1536-well white wall/solid bottom plates (Greiner Bio-One North America, NC) using a Multidrop Combi (Thermo Fisher Scientific Inc., Waltham, MA). After the assay plates were incubated at 37C overnight, 23 nl of compounds at 15 concentrations (from 5-48 columns) or positive control (from 1 to 4 columns) were transferred to the assay plates using a Pintool station (Wako, San Diego, CA) into each well resulting in a final DMSO concentration of 0.76%. After 3hr incubation at 37C, 3 uL/well CellTiter-Glo luminescent cell viability reagent (Promega Corporation, Madison, WI) was added using a Flying Reagent Dispenser (FRD) (Aurora Discovery, CA). After incubation at room temperature for 30 min, the luminescence intensity was read using a ViewLux plate reader (PerkinElmer, Waltham, MA).
In the case of `O=[N+]([O-])c1cccc(C(F)(F)F)c1`, the Potency result was “inactive”.
In the case of `CCCCCc1ccc(Cl)cc1`, the Potency result is “inactive”.
Same read-out and setting: the value for `CCC(C)n1ncn(-c2ccc(N3CCN(c4ccc(OC[C@H]5CO[C@](Cn6cncn6)(c6ccc(Cl)cc6Cl)O5)cc4)CC3)cc2)c1=O` (stereo not given in full) was “inactive”; that for `COc1cccc(OC)c1C(=O)O` was “inactive”.
Still for that read-out and setting: the result for `O=C(c1ccc(O)c(O)c1)c1ccc(O)cc1O` reads “inactive”.
The same measure, in the same setting: the result for `COC(C)=O` reads “inactive”; that for `CC1=Nc2ccccc2C1(C)C`, 89.9 µM (active); that for `c1ccsc1`, “inactive”.
On to `CC(C)(C)CC(C)(C)c1ccc(Nc2ccc(C(C)(C)CC(C)(C)C)cc2)cc1`, for which the activity change, negative = cytotoxicity is 0.45% [at 14 µM] (inactive).
Take `Cc1c(C)c2c(c(C)c1OC(=O)c1cccnc1)CC[C@@](C)(CCC[C@H](C)CCC[C@H](C)CCCC(C)C)O2`: the Potency entry is “inactive”.
In the case of `CC/C=C\CCCCCO`, the Potency result was “inactive”.
On the same count and under the same terms, the result for `CCN(CC)c1ccc2c(-c3ccc(S(=O)(=O)O)cc3S(=O)(=O)[O-])c3ccc(=[N+](CC)CC)cc-3oc2c1` reads 20.7 µM (active); that for `CC(N=C(NC#N)Nc1ccncc1)C(C)(C)C` (stereo not given), “inactive”.
As to `COc1cc(S(=O)(=O)O)c(C)cc1N=Nc1c(O)ccc2cc(S(=O)(=O)O)ccc12`, the Potency was 45 µM (active).
The same measure, in the same setting: the value for `CCCCNS(=O)(=O)c1ccc(C)cc1` was “inactive”; that for `CCC(COC(=O)CCS)(COC(=O)CCS)COC(=O)CCS` was “inactive”.
In the case of `Cc1c(C)c2c(c(C)c1O)CC[C@@](C)(CCC[C@H](C)CCC[C@H](C)CCCC(C)C)O2`, the Potency result was “inactive”.
As to `O=C(O)c1cccc(C(F)(F)F)c1`, the Potency result is “inactive”.
On the same count and under the same terms, the result for `CCc1ccc(Br)cc1` reads “inactive”.
Regarding `C[C@H]1NCc2cc(-c3ccc4c(=O)c(C(=O)O)cn(C5CC5)c4c3OC(F)F)ccc21`, the activity change, negative = cytotoxicity was 0.563% [at 31.6 µM] (inactive).
Regarding `Cc1ccc(C)cc1`, the Potency entry is “inactive”.
Still for that read-out and setting: the value for `O=C(O)Cc1ccc2c(c1)C(=O)c1ccccc1CO2` was “inactive”.
Same read-out and setting: the value for `Oc1c(I)cc(Cl)c2cccnc12` was “inactive”; that for `Cc1cc(-n2nc3ccc(Cl)cc3n2)c(O)c(C(C)(C)C)c1` was “inactive”; that for `CCCCCC/C=C\CCCCCCCC(=O)O` was “inactive”.
On the same count and under the same terms, the value for `CC(=O)[C@H]1CC[C@H]2[C@@H]3CCC4=CC(=O)CC[C@]4(C)[C@H]3CC[C@]12C` was 100 µM (active) and 101 µM (active).
In the case of `CC(C)Cn1cnc2c(N)nc3ccccc3c21`, the activity change, negative = cytotoxicity was 1.2% [at 31.6 µM] (inactive).
`Cl[Si](Cl)(c1ccccc1)c1ccccc1`: the Potency result is “inactive”.
With `CNc1ccc([N+](=O)[O-])cc1`, the Potency entry was “inactive”.
Same read-out and setting: the value for `C=C(C)C(=O)OCCCCCCCCCC` was “inactive”; that for `CCC(C)(CCC(C)C)C(=O)[O][Sn]([CH3])([CH3])[O]C(=O)C(C)(CC)CCC(C)C` (stereo not given) was “inactive”.
Consider `C[C@@H](O)[C@H](N)C(=O)O`, for which the activity change, negative = cytotoxicity is -4.33% [at 31.6 µM] (inactive).
With `CCCCCCCCCCCCCCCC[N+](C)(C)CC`, the Potency was 101 µM (active) and 49.2 µM (active).
In the case of `CCCCOC(=O)CC`, the Potency result is “inactive”.
Still for that read-out and setting: the value for `FC(F)(F)c1cccc(Cl)c1` was “inactive”; that for `CCCC[P+](C)(CCCC)CCCC` was “inactive”; that for `CC(C)(C)C1CCC(=O)CC1` was “inactive”.
The same measure, in the same setting: the result for `O=S(=O)(O)c1ccc(Nc2nc(Nc3ccc(/C=C/c4ccc(Nc5nc(Nc6ccc(S(=O)(=O)O)cc6)nc(N(CCO)CCO)n5)cc4S(=O)(=O)O)c(S(=O)(=O)O)c3)nc(N(CCO)CCO)n2)cc1` reads “inactive”.
Same read-out and setting: the result for `Cc1cc(C)c(/C=C2\C(=O)Nc3ccccc32)[nH]1` reads “inactive”; that for `O=C(/C=C/c1ccccc1)OC/C=C/c1ccccc1`, “inactive”.
